This is a sample that favours compounds with a hit; in the whole collection about 7% have one here.
S2 tox: Viability Counterscreen for Primary qHTS for Inhibitors of ATXN expression. actives 0.49% (n = 400,000). AID 651635, 2014. Potency, µM (doses to about 56.7 µM), actives largely listed as cytotoxic. S2 cells (HEK-293 line with an ATXN2-luciferase reporter) viability, CellTiter-Fluor protease fluorescence, 24 h; note: potency is the fitted concentration of half-maximal effect; nearly all actives have a fitted effect of over 40% in size
IL1B secr inh: qHTS for Inhibitors of Inflammasome Signaling: IL-1-beta AlphaLISA Primary Screen | THP-1 LPS/ATP IL-1B secretion, AlphaLISA, 16 h; stronger effect = lower value | activity change, % at 57.5 µM | actives 4.7% (n = 360,000) | AID 743279, 2014; in the data active = activity change below about -50%; inconclusive = mostly about -30% to -49%; note: % is set by controls: 0 for no effect and ±100 for the full control effect
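THP-1 cells pretreated 1 hr with compounds (up to 57.5 uM final), then stimulated with LPS (250 ng/mL final) plus ATP (1.25 mM final); secreted IL-1B measured by AlphaLISA after 16 hr, decreased signal indicating inhibition.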
D3 ag: qHTS of D3 Dopamine Receptor Agonist: qHTS. D(3) dopamine receptor (Homo sapiens), P35462. actives 0.58% (n = 410,000). D3R DiscoveRx beta-arrestin cells, luminescence, 90 min. max activation, %; in the data active = max activation above about 30%; note: 0% is about no effect
Target sequence (P35462 whole entry, looked up): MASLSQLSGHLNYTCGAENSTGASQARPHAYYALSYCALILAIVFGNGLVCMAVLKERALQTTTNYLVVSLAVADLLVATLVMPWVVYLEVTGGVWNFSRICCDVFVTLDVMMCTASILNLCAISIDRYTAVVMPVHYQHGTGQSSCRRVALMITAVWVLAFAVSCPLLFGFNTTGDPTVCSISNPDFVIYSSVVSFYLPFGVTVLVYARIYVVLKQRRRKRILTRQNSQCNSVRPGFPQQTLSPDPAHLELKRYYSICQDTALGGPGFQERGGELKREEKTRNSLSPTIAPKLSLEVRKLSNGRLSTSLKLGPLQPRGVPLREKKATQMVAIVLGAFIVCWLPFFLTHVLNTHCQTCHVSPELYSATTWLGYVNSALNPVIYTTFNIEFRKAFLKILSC
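Cells at 1500/well, incubated overnight, then treated with pinned compounds (dopamine as control) for 90 min at 37 degrees C. DiscoveRx reagent added for 30 - 60 minutes at room temperature; luminescence read.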
ATXN2 expr inh: Primary qHTS for Inhibitors of ATXN expression | AID 1745845, 2022 | HEK-293 ATXN2-luciferase reporter, luminescence, 24 h | Potency, µM (doses to about 57 µM), for the others: at the top dose activity change, negative = inhibition, usual class: inhibitors | actives 0.72% (n = 360,000); note: potency is the fitted concentration of half-maximal effect; % is set by controls: 0 for no effect and ±100 for the full control effect; nearly all actives have a fitted effect of over 55% in size
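qHTS (up to 57 uM final) was run with 24 h compound exposure of reporter cells at 37 °C. Each well was multiplexed: SteadyGlo luminescence measured ATXN2-luciferase expression after a fluorogenic Gly-Phe-AFC viability readout (25 uM final).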
DRD3 antagonist: qHTS of D3 Dopamine Receptor Antagonist: qHTS; D(3) dopamine receptor (Homo sapiens), P35462; D3R cells, DiscoveRx beta-arrestin luminescence, antagonist mode; stronger effect = lower value; max response, negative = inhibition, %; actives 2.5% (n = 360,000); in the data active = max response below about -50%; inconclusive = no clear call, values can overlap the other calls; note: % is set by controls: 0 for no effect and ±100 for the full control effect
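Cells expressing the human receptor were seeded at 1500 cells/well, incubated overnight at 37 degrees C in 5% CO2, then exposed to library compounds with dopamine controls for 90 minutes at 37 degrees C before luminescent detection.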
a7 integrin act: qHTS for Activators of Integrin-Mediated Alleviation for Muscular Dystrophy. alpha7betagal myoblasts, beta-gal FDG fluorescence, 48 h. Potency, µM (top dose mostly 38.3 µM), inactives show at the highest dose activation, hits mostly activators. actives 0.064% (n = 350,000);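 note: potency is the fitted concentration of half-maximal effect; 100% = response of the positive control SU9516; nearly all actives have a fitted effect of over 60% in size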
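alpha7betagal+/- myoblasts (passage 13, 250/well) treated 48 h at 37C with compounds at 1:260 dilution of DMSO stock. Lysed, then beta-galactosidase activity read as FDG fluorescence (ex 480/em 540) after 30 min, with pre-read for autofluorescence.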
* = called active by the depositor; i = inactive; u = inconclusive; x = not tested or not shown; [ ] = remark or other dose. Unless noted, calls come from the whole dose curve; as a rule, active = well fitted curve in the direction sought with a large enough effect; inconclusive = small, poorly fitted or top-dose-only effect, or another doubt; inactive = no such curve, though single readings can be large; an effect the other way counts as inactive or inconclusive.

SMILES	S2 tox	IL1B secr inh	D3 ag	ATXN2 expr inh	DRD3 antagonist	a7 integrin act
C=CCOc1c(Br)cc(/C=C(\C#N)C(N)=O)cc1OC	i	2.8	4.7	6.9%	12.3	9.0%
Cc1cccc(C2(c3cccc(C)c3)CC2C(=O)Nc2ccc([N+](=O)[O-])cc2O)c1 (stereo not drawn)	17.8µM*	-97.9*	-10.5	u	-69.5*	-63.2%
Clc1ccccc1N=C1NN=C(c2cccs2)CS1	i	-76.7*	6.3	100.9%	-3.1	-23.9%
O=C1NCC(c2ccccc2)C1C(=O)N/N=C/c1ccc(Cl)s1 (stereo not drawn)	i	-17.9	1.3	-6.0%	-8.7	-0.8%
COc1ccc(N(Cc2ccccc2)C(=O)c2nc(S(C)(=O)=O)ncc2Cl)cc1	x	x	-27.1	x	x	x
Cc1cc2oc(=O)cc(C)c2cc1NC(=O)CCl	u	-84.3*	-4.3	-28.9%	-6.4	-65.8%
COc1ccc(CNC(=O)COC(=O)c2cccnc2Nc2cccc(C(F)(F)F)c2)cc1	u	0.0	0.5	-21.1%	38.9	-22.0%
CN(CC(=O)Nc1ccc(S(=O)(=O)N2CCOCC2)cc1)Cc1ccc(F)cc1	i	0.0	-3.7	-38.2%	-3.5	-18.7%
COc1ccc(NC(=O)C2CCCN(CCCc3ccccc3)C2)cc1OCC(C)C (stereo not drawn)	u	-85.1*	-9.1	x	-15.8	-59.6%
OC(c1ccc(Cl)c(F)c1)c1ncc(-c2cccc3ccccc23)[nH]1 (stereo not drawn)	i	-60.4*	-4.8	u	0.0	x
Cc1ccccc1C(=O)N1CCC(C(=O)NC2CCCCCC2)CC1	i	36.4	0.3	5.9%	5.8	-16.1%
Fc1ccc(CSc2nc3ncc(Br)cc3[nH]2)cc1	i	7.0	0.4	22.5%	-2.7	-4.4%
O=c1c2ccccc2nc(-c2ccc(Cl)cc2Cl)n1CCCn1ccnc1	i	u	-7.9	8.7%	-3.2	2.2%
C=CCC[C@H](CCCCC)OC(=O)/C=C/[C@H](O)[C@@H](O)C[C@H](O)CC=C	i	-21.0	-2.4	-14.0%	-9.5	x
CCN(CC)c1ccc(NC(=O)C2COc3ccc(OC)cc3C2)c(C)c1 (stereo not drawn)	u	x	-20.5	u	x	x
O=C1/C(=C\c2ccco2)CCC/C1=C\c1ccco1	i	-64.4*	4.1	76.5%	-2.3	-39.0%
Cc1ccc(NC(=O)c2cc(NC(=O)C3CC=CCC3C(=O)O)ccc2N2CCOCC2)cc1 (stereo not drawn)	i	6.4	-2.6	-6.4%	38.2	12.6%
CCOC(=O)C1CCN(C(=O)c2c(-c3ccccc3)noc2C)CC1	i	-72.9*	-1.0	36.3%	-7.0	0.0%
CCOc1ccc(-c2nc(N)ncc2Oc2ccc(OC)cc2)c(O)c1	i	-87.4*	5.4	8.3%	-1.9	-30.4%
CCOc1ccc(N(C(=O)c2snc(C(N)=O)c2N)C(CC)C(=O)NC2CCCC2)cc1 (stereo not drawn)	i	-0.7	-21.1	-17.1%	-1.8	-15.8%
CCOC(=O)c1cc2ccccc2n1C1CCN(CCc2ccccc2)CC1	u	-18.9	-14.6	-34.4%	-21.7	x
Cc1noc(C)c1COC(=O)c1cc(F)c(F)cc1Cl	i	-1.8	1.4	0.6%	25.9	-17.6%
COc1ccc(N2CCN(CCNC(=O)Nc3ccc(C)c(Cl)c3)CC2)cc1	i	-29.7	-3.6	x	u	-62.9%
CCOC(=O)C1CCN(Cc2cc(C(C)(C)C)c(O)c(C(C)(C)C)c2)CC1	u	u	-11.7	-16.8%	u	-42.3%
Cc1cc(C(=O)CCl)c(C)n1Cc1ccco1	25.1µM*	-97.0*	-11.1	u	-11.5	-65.0%
SMILES	S2 tox	IL1B secr inh	D3 ag	ATXN2 expr inh	DRD3 antagonist	a7 integrin act
CCOC(=O)c1cn(CC(=O)Nc2ccc(C)cc2)nn1	i	11.6	-4.4	-0.8%	-11.5	-3.6%[7.66 µM]
CC1(OC(=O)C2CCCC2)C(=O)C=C2C=C(c3ccsc3)N(C3CC3)C=C2C1=O (stereo not drawn)	i	-2.5	0.3	-14.0%	-63.7*	0.2%
Cc1ccc(S(=O)(=O)N2C[C@H]3n4c(=O)ccc(=O)n4C[C@H](OC(=O)NCc4ccccc4F)[C@@]3(O)C2)cc1	x	-107.9*	4.3	u	11.8	-30.2%
Cc1ccc(OCCOc2cccc(Br)c2)c([N+](=O)[O-])n1	i	-71.2*	10.7	52.6%	-3.7	4.6%
COc1ccc(/C=C/C(=O)c2ccc[nH]2)cc1OC	i	-62.8*	-4.3	132.4%	10.7	-18.0%
O=c1c([N+](=O)[O-])c(NCCN2CCCCCC2)c2ccccc2n1-c1ccccc1	i	-5.0	-16.3	-2.3%	-97.7*	u
CN1CCC2(CC1)Nc1nc(SCc3ccc(Cl)cc3)nn1C1=C2CN(C)CC1	i	-62.1*	-9.5	-31.5%	-2.8	-58.2%
CSc1ncc2c(=O)[nH]c(-c3ccccc3)nc2n1	i	-73.9*	-3.4	u	4.7	31.2%
O=C(Cn1ncc(Cl)c(Cl)c1=O)N1CCc2ccccc21	x	-109.5*	0.6	u	u	-71.8%
COc1ccc(C(CNC(=O)c2cc3ccccc3o2)N2CCCCC2)cc1 (stereo not drawn)	i	u	-17.6	5.8%	-73.8*	23.9%
Cc1sc(-c2ccccn2)nc1OC(=O)c1ccc(F)cc1F	x	-75.9*	27.1	-21.7%	106.0	0.0%
Cc1cc(C)n(-c2nnc(Cl)c3ccccc23)n1	x	-102.6*	-7.7	0.4%[11.3 µM]	-25.0	-19.7%
COc1ccc(CNC(=O)[C@H](C)NC(=O)C2CCN(C(=O)[C@H](CCSC)NC(=O)OC(C)(C)C)CC2)cc1	i	-1.2	-8.8	5.7%	7.2	-14.9%
CCCCCCNC(=O)O[C@H]1Cn2c(=O)n(CCCCCC)c(=O)n2[C@@H]2CN(S(=O)(=O)c3ccc(C)cc3)C[C@]12O	x	u	4.9	u	-1.6	-22.7%

Screening results: PubChem, National Center for Advancing Translational Sciences (NCATS)
